A selection: hits, their analogues and other compounds. The true share with any hit is near 4.7%.
RecA splice inh = Mtb RecA intein splicing inhibitors, primary screen, biochemical, fluorescence, HTS | Protein RecA (Mycobacterium tuberculosis (strain ATCC 25618 / H37Rv)), P9WHJ3 | cell-free RecA intein splicing | inhibition, % (concentration not given with the values) | hit rate 0.75% among 290,000 | AID 2221, 2009; in the data active = inhibition above about 30%;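 note: 0% = vehicle wells and 100% = reference inhibitor control wells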
VHR inh abs = VHR1 phosphatase inhibitors, primary screen, biochemical, absorbance, uHTS; recombinant VHR phosphatase, pNPP absorbance; inhibition, % at 13.3 µM; hit rate 0.52% among 290,000; Dual specificity protein phosphatase 3 (Homo sapiens), P51452; in the data active = inhibition above about 50%
Target sequence (P51452 whole entry, looked up): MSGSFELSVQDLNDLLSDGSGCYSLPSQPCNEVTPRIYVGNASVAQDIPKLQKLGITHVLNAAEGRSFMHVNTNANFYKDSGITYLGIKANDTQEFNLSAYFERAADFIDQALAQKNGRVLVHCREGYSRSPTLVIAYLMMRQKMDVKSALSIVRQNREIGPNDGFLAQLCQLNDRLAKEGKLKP
CCHFV vOTU inh = CCHFV vOTU protease inhibitors, primary screen, biochemical, Pep-AMC substrate, fluorescence; Crimean-Congo hemorrhagic fever virus L polyprotein viral ovarian tumor (vOTU) protease …; inhibition, % at 11.5 µM; hit rate 0.55% among 370,000; note: 0% = vehicle wells with enzyme and 100% = no enzyme wells
3CLpro inhibitor = SARS-CoV 3CLpro protease inhibitors, primary screen, biochemical, quenched FRET; hit rate 0.14% among 290,000; recombinant SARS-CoV 3CLpro, quenched FRET peptide cleavage; inhibition, % at 6 µM; in the data active = inhibition above about 12%
FBA Mtb inh = Mtb FBA enzyme inhibitors, primary screen, biochemical, fluorescence, strain H37Rv. inhibition, % at 1 µM. hit rate 2.3% among 360,000. Fructose-bisphosphate aldolase (Mycobacterium tuberculosis (strain ATCC 25618 / H37Rv)), …. purified M. tuberculosis FBA, fluorescence read-out; in the data active = inhibition above about 27%;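 note: 0% = vehicle and 100% = reference inhibitor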
Target sequence (P9WQA3 whole entry, looked up): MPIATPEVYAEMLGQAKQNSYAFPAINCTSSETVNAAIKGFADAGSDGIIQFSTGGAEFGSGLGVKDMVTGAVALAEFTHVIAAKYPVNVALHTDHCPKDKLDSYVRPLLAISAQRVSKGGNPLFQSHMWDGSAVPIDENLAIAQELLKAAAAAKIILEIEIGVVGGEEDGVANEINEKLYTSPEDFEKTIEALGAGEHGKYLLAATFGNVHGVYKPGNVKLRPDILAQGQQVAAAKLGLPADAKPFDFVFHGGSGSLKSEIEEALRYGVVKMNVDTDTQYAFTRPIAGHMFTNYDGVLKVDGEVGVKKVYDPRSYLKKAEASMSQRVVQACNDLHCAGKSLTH
GDH-TPI inh = GDH-TPI coupling enzyme inhibitors, primary screen, artefact control for M. tuberculosis FBA inhibitor project, biochemical, absorbance, full deck; GDH-TPI coupled enzyme counterscreen, NADH absorbance; inhibition, % at 4.8 µM; hit rate 1.2% among 360,000; AID 588335, 2011;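 note: 0% = DMSO wells and 100% = wells lacking the enzyme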
Numbers without * were called inactive; x = not tested or not shown; + = active, no number. Cut-off read from the data, not from the text of the source, unless noted: active = inhibition above about 30%; inactive = the rest.

SMILES	RecA splice inh	VHR inh abs	CCHFV vOTU inh	3CLpro inhibitor	FBA Mtb inh	GDH-TPI inh
O=[N+]([O-])c1ccc(O)c(C=NNc2ccc(S(=O)(=O)O)cc2)c1	x	x	16.4	x	-9.0	51.8*
O=C(C1CCN(S(=O)(=O)c2ccccc2F)CC1)N1CCc2ccccc2C1	1.7	4.5	-10.3	-0.2	2.2	0.0
COc1ccccc1C(=O)c1nc2ccccc2n1C	2.1	58.2*	19.4	-4.6	-3.0	19.9
COc1ccc(Cc2c(C3CCCCC3)nc3c(Cl)cc(C(F)(F)F)cn23)c(C)c1	x	x	12.1	x	x	x
COc1ccc(Cn2cc(CN3[C@H](C)COc4cc(Br)ccc4S3(=O)=O)nn2)cc1	x	x	0.3	x	x	x
COCCNCC(=O)Nc1ccc(C)c(S(=O)(=O)N2CCCCC2)c1	3.5	25.9	-4.0	-0.1	-7.2	-8.5
Cc1cc(-c2nc3ncccc3o2)ccc1NC(=S)NC(=O)C(C)C	0.1	15.1	-10.7	-2.3	4.5	11.2
O=C(CNc1ccc2c(c1)OCO2)N/N=C\c1cn(Cc2ccccc2)c2ccccc12	-2.7	1.3	-1.5	7.2	0.7	30.9*
S=C(Nc1ccc(N2CCOCC2)cc1)Nc1ccc2nc(-c3ccco3)c(-c3ccco3)nc2c1	-31.9	50.3*	20.9	-1.2	1.8	26.7
O=C(O)c1ccc(NN=Cc2cc(=O)[nH]c(=O)[nH]2)cc1	x	x	3.9	x	-4.5	39.9*
CCOC(=O)c1nn(-c2ccccc2)c(C#N)c1N	1.1	2.0	-163.7	1.0	+	9.8
COc1ccc(-c2nc(C#N)c(NCc3ccc(C)cc3)o2)cc1OC	0.3	24.9	-19.9	1.1	143.9*	3.1
CN(C)c1ccc(C=C2C(=O)NC(=O)NC2=O)cc1	x	x	14.5	x	-3.3	30.8*
Cc1[nH]n(-c2ccc([N+](=O)[O-])cc2)c(=O)c1C=NCCc1c[nH]c2ccccc12	-4.5	55.4*	-7.3	0.5	-1.0	29.2
O=C(/C=C/c1ccco1)NC(=S)Nc1ccccc1	2.8	4.1	11.3	1.6	-1.5	40.1*
CC(C)c1[nH]nc2c1C(Cc1ccccc1)C(C#N)=C(N)O2 (stereo unspecified)	53.0*	13.6	-11.8	-0.8	2.2	11.0
CC(C)N(Cc1cc2ccccc2[nH]c1=O)C(=O)c1cccnc1	1.5	25.0	-1.2	0.0	2.7	-0.9
CSCCC(NC(=O)c1ccco1)C(=O)N1CCN(c2ccccc2O)CC1 (stereo unspecified)	x	x	6.1	x	0.6	-1.0
C[C@@H](NC(=O)/C(C#N)=C/c1ccc(O)c(O)c1)c1ccccc1	x	x	6.5	x	-13.7	5.7
N#Cc1nc(-c2ccccc2F)oc1N1CCCC1	-0.9	6.5	-207.9	-1.6	+	18.8
O=C(CSc1nnc(-c2cccnc2)n1-c1ccc(Cl)cc1)Nc1ccccc1-c1ccccc1	x	x	1.8	x	x	x
N#C/C(=C1/CCCCCN1)c1nc2ccccc2[nH]1	4.3	8.4	17.6	0.2	-3.2	38.5*
COc1ccc(CCC(=O)Nc2ccc3c(c2)OCO3)cc1OC	6.1	15.8	-0.1	4.8	-0.5	-2.5
O=C(O)Cn1nncc1-c1ccc(C(F)(F)F)cc1	x	x	15.6	x	3.0	-3.5
Nc1ccc(Oc2ncccn2)cc1	51.3*	11.3	20.1	-0.8	1.2	2.9
SMILES	RecA splice inh	VHR inh abs	CCHFV vOTU inh	3CLpro inhibitor	FBA Mtb inh	GDH-TPI inh
O=c1ccc(-c2ccccc2)nn1Cc1ccc(F)cc1	-2.6	8.8	9.6	2.9	0.5	8.0
CC(=O)OC[C@H]1O[C@@H](Oc2cc(O)cc3oc(-c4ccc(O)cc4)cc(=O)c23)[C@H](O[C@@H]2O[C@@H](C)[C@H](O)[C@@H](O)[C@H]2O)[C@@H](O)[C@@H]1O	x	x	13.3	x	12.7	32.8*
O=P(O)(O)c1cc(-c2ccccc2)oc1-c1ccccc1	0.3	12.5	-12.8	1.7	163.7*	37.4*
Cc1ccccc1C1(CCN2CCCCC2)CCOC(C)(C)C1 (stereo unspecified)	-1.8	1.7	10.1	3.6	-2.4	0.8
CC1(c2ccc(OC(F)F)cc2)NC(=O)N(CC(=O)N2CCN(C(=O)c3ccco3)CC2)C1=O (stereo unspecified)	x	x	-5.3	x	-0.7	1.0
CCCCCN1CCCCC(NC(=O)c2ccccc2OC)C1=O (stereo unspecified)	x	x	-4.1	x	x	x
CCOC(=O)c1c(N)n(CCCOC(=O)c2ccco2)c2nc3ccccc3nc12	-152.2	22.1	-193.5	-5.8	+	9.2
C=CCNC(=S)NNC(=O)c1ccccc1OCC	4.2	-7.1	12.0	1.0	2.2	-2.5
Cc1cc(/C=C(/C#N)C(=O)O)c(C)n1-c1cccc2ccccc12	6.4	24.4	6.7	8.6	5.7	41.4*
COc1ccc2nc(NC(=O)CCn3cccc3)sc2c1	0.4	25.0	-2.5	0.4	-0.6	-10.0
C[n+]1ccccc1/C=C/c1ccc(F)c(F)c1	2.7	16.0	-3.4	-2.1	-0.6	35.3*
O=C(CCCCl)Nc1c2c(nn1-c1ccccc1)CSC2	2.3	-7.0	0.1	-7.6	-2.4	2.6
CCOC(=O)COc1nc(-c2ccc(C)cc2)cc(-c2ccco2)c1C#N	2.0	-0.1	-5.0	-0.9	0.9	-12.2
CCCOc1ccc(N2C(=O)CC(S/C(N)=N/N=C(\C)c3cccs3)C2=O)cc1 (stereo unspecified)	-1.1	31.5	14.3	1.4	-1.5	24.7
Cc1noc(NS(=O)(=O)c2ccc(NC(=O)c3ccc(OC(C)C)cc3)cc2)c1C	1.1	16.4	7.1	2.0	-3.4	-1.9
Cn1cccc1/C=N/NC(=O)c1cccnc1	-0.3	8.7	-12.9	-0.5	-2.1	47.5*
Cc1ccc(NC(=O)CN2C(=O)N/C(=C\c3ccco3)C2=O)cc1	x	x	-1.4	x	-1.8	34.1*
C/C(=N\Nc1nc2ccccc2[nH]1)c1ccc2c(c1)OCO2	5.1	11.1	6.5	0.6	1.6	31.1*
CCOC(=O)c1nn(-c2ccc3c(c2)CCN3C(C)=O)cc1O	-0.1	6.2	-88.5	2.0	+	25.5
C/C(=N\NC(=S)Nc1ccccc1C)c1cc2ccccc2o1	-2.4	18.8	4.3	5.3	1.7	48.8*
Cc1cccc(N2CCN(C(=O)C3CC(=O)N(C4CCCC4)C3)CC2)c1C (stereo unspecified)	2.4	14.5	16.3	-0.8	2.4	8.4
CC(c1ccccc1)n1cc(C(=O)NCCCN2CCCC2)nn1 (stereo unspecified)	x	x	-4.4	x	x	x
CCOC(=O)c1cc2c(=O)n3ccccc3nc2n(CCOC)c1=NC(=O)c1ccncc1	-108.1	20.7	-155.5	-10.6	185.9*	9.9
CCc1[nH]nc2c1C(Cc1ccccc1)C(C#N)=C(N)O2 (stereo unspecified)	59.1*	20.1	5.9	-4.8	5.6	1.7
CSCC[C@H](NC(=O)[C@@H]1CSC2c3ccccc3C(=O)N21)C(=O)N1CCC[C@H]1CO (stereo partly specified)	1.5	12.7	-0.6	0.3	0.5	7.8
Cc1ccc(NC(=O)CCl)cc1S(=O)(=O)N1CCCCCC1	52.4*	21.7	2.1	3.6	-2.7	-4.1

Source: PubChem
